Results: the supplement of paper PMC8728848
The sample as a whole holds a higher share of the strongest signals than the screen did.

Key:
Test in all cases: glycan array binding signal (z-score within array); higher = stronger binding
Settings in all cases: glycan notation: IUPAC condensed, linker removed
Fuc(a1-2)Gal(b1-3)GlcNAc = target: Fuc(a1-2)Gal(b1-3)GlcNAc
Procedure, shortened: (§1)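 The binding signal is a Z-score computed within each array. Data were drawn from 3228 arrays in the Consortium for Functional Glycomics database, restricted to those with a known protein sequence. Scores were averaged over arrays of the same protein sequence at different concentrations or buffers, and over linkers, and negative values can be taken as non-binding.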

[1] = target: Fuc(a1-2)Gal(b1-4)GlcNAc(b1-2)Man(a1-3)[Fuc(a1-2)Gal(b1-4)GlcNAc(b1-2)Man(a1-6)]Man(b1-4)GlcNAc(b1-4)[Fuc(a1-6)]GlcNAc
Procedure, shortened: as §1

[2] = target: Fuc(a1-2)Gal(b1-4)GlcNAc6S
Procedure, shortened: as §1

[3] = target: Fuc(a1-2)Gal(b1-4)[Fuc(a1-3)]GlcNAc(b1-3)Gal(b1-4)[Fuc(a1-3)]GlcNAc(b1-3)Gal(b1-4)[Fuc(a1-3)]GlcNAc
Procedure, shortened: as §1

[4] = target: Fuc(a1-2)[Gal(a1-3)]Gal(b1-4)GlcNAc(b1-2)Man(a1-3)[Fuc(a1-2)[Gal(a1-3)]Gal(b1-4)GlcNAc(b1-2)Man(a1-6)]Man(b1-4)GlcNAc(b1-4)[Fuc(a1-6)]GlcNAc
Procedure, shortened: as §1

[5] = target: Fuc(a1-2)[GalNAc(a1-3)]Gal(b1-3)GlcNAc(b1-2)Man(a1-3)[Fuc(a1-2)[GalNAc(a1-3)]Gal(b1-3)GlcNAc(b1-2)Man(a1-6)]Man(b1-4)GlcNAc(b1-4)[Fuc(a1-6)]GlcNAc
Procedure, shortened: as §1

[6] = target: Gal(a1-3)Gal(b1-3)GlcNAc(b1-3)GalNAc
Procedure, shortened: as §1

[7] = target: Gal(b1-3)GlcNAc(a1-6)Gal(b1-4)GlcNAc
Procedure, shortened: as §1

[8] = target: Gal(b1-3)GlcNAc(b1-2)[Gal(b1-3)GlcNAc(b1-6)]Man(a1-6)[Gal(b1-3)GlcNAc(b1-2)Man(a1-3)]Man(b1-4)GlcNAc(b1-4)GlcNAc
Procedure, shortened: as §1

[9] = target: Gal(b1-3)GlcNAc(b1-3)Gal(b1-4)GlcNAc(b1-2)[Gal(b1-3)GlcNAc(b1-3)Gal(b1-4)GlcNAc(b1-6)]Man(a1-6)[Gal(b1-3)GlcNAc(b1-3)Gal(b1-4)GlcNAc(b1-2)Man(a1-3)]Man(b1-4)GlcNAc(b1-4)[Fuc(a1-6)]GlcNAc
Procedure, shortened: as §1

[10] = target: Gal(b1-3)GlcNAc(b1-3)Gal(b1-4)GlcNAc(b1-3)Gal(b1-4)GlcNAc(b1-2)[Gal(b1-3)GlcNAc(b1-3)Gal(b1-4)GlcNAc(b1-3)Gal(b1-4)GlcNAc(b1-6)]Man(a1-6)[Gal(b1-3)GlcNAc(b1-3)Gal(b1-4)GlcNAc(b1-3)Gal(b1-4)GlcNAc(b1-2)Man(a1-3)]Man(b1-4)GlcNAc(b1-4)[Fuc(a1-6)]GlcNAc
Procedure, shortened: as §1

[11] = target: Gal(b1-4)GalNAc(b1-3)[Fuc(a1-2)]Gal(b1-4)GlcNAc
Procedure, shortened: as §1

[12] = target: Gal(b1-4)GlcNAc(b1-3)Gal(b1-4)GlcNAc(b1-2)Man(a1-3)[Gal(b1-4)GlcNAc(b1-3)Gal(b1-4)GlcNAc(b1-2)Man(a1-6)]Man(b1-4)GlcNAc(b1-4)GlcNAc
Procedure, shortened: as §1

[13] = target: Gal(b1-4)GlcNAc(b1-3)Gal(b1-4)GlcNAc(b1-3)Gal(b1-4)GlcNAc(b1-3)Gal(b1-4)GlcNAc(b1-3)Gal(b1-4)GlcNAc(b1-3)Gal(b1-4)GlcNAc(b1-2)Man(a1-3)[Gal(b1-4)GlcNAc(b1-3)Gal(b1-4)GlcNAc(b1-3)Gal(b1-4)GlcNAc(b1-3)Gal(b1-4)GlcNAc(b1-3)Gal(b1-4)GlcNAc(b1-3)Gal(b1-4)GlcNAc(b1-2)Man(a1-6)]Man(b1-4)GlcNAc(b1-4)GlcNAc
Procedure, shortened: as §1

[14] = target: Gal(b1-4)GlcNAc(b1-6)[Gal(b1-4)GlcNAc(b1-3)]GalNAc
Procedure, shortened: as §1

Gal3S(b1-4)Glc = target: Gal3S(b1-4)Glc
Procedure, shortened: as §1

Gal6S(b1-4)GlcNAc = target: Gal6S(b1-4)GlcNAc
Procedure, shortened: as §1

[15] = target: GalNAc(b1-4)GlcNAc(b1-2)Man
Procedure, shortened: as §1

GalNAc(b1-4)GlcNAc6S = target: GalNAc(b1-4)GlcNAc6S
Procedure, shortened: as §1

GalNAc(b1-6)GalNAc = target: GalNAc(b1-6)GalNAc
Procedure, shortened: as §1

[16] = target: GlcNAc(b1-2)Man(a1-3)[GlcNAc(b1-4)][GlcNAc(b1-2)Man(a1-6)]Man(b1-4)GlcNAc(b1-4)[Fuc(a1-6)]GlcNAc
Procedure, shortened: as §1

[17] = target: GlcNAc(b1-2)[GlcNAc(b1-6)]Man(a1-6)[GlcNAc(b1-2)Man(a1-3)]Man(b1-4)GlcNAc(b1-4)GlcNAc
Procedure, shortened: as §1

[18] = target: GlcNAc(b1-3)Gal(b1-4)GlcNAc(b1-3)Gal(b1-4)GlcNAc(b1-2)Man(a1-3)[GlcNAc(b1-3)Gal(b1-4)GlcNAc(b1-3)Gal(b1-4)GlcNAc(b1-2)Man(a1-6)]Man(b1-4)GlcNAc(b1-4)[Fuc(a1-6)]GlcNAc
Procedure, shortened: as §1

[19] = target: GlcNAc(b1-3)Gal(b1-4)GlcNAc(b1-3)Gal(b1-4)GlcNAc(b1-2)[GlcNAc(b1-3)Gal(b1-4)GlcNAc(b1-3)Gal(b1-4)GlcNAc(b1-6)]Man(a1-6)[GlcNAc(b1-3)Gal(b1-4)GlcNAc(b1-3)Gal(b1-4)GlcNAc(b1-2)Man(a1-3)]Man(b1-4)GlcNAc(b1-4)[Fuc(a1-6)]GlcNAc
Procedure, shortened: as §1

[20] = target: GlcNAc(b1-3)Gal(b1-4)GlcNAc(b1-3)Gal(b1-4)GlcNAc(b1-3)Gal(b1-4)GlcNAc(b1-2)Man(a1-3)[GlcNAc(b1-3)Gal(b1-4)GlcNAc(b1-3)Gal(b1-4)GlcNAc(b1-3)Gal(b1-4)GlcNAc(b1-2)Man(a1-6)]Man(b1-4)GlcNAc(b1-4)GlcNAc
Procedure, shortened: as §1

[21] = target: GlcNAc(b1-3)Gal(b1-4)GlcNAc(b1-3)Gal(b1-4)GlcNAc(b1-3)Gal(b1-4)GlcNAc(b1-2)[GlcNAc(b1-3)Gal(b1-4)GlcNAc(b1-3)Gal(b1-4)GlcNAc(b1-3)Gal(b1-4)GlcNAc(b1-6)]Man(a1-6)[GlcNAc(b1-3)Gal(b1-4)GlcNAc(b1-3)Gal(b1-4)GlcNAc(b1-3)Gal(b1-4)GlcNAc(b1-2)Man(a1-3)]Man(b1-4)GlcNAc(b1-4)[Fuc(a1-6)]GlcNAc
Procedure, shortened: as §1

[22] = target: GlcNAc(b1-3)Gal(b1-4)GlcNAc(b1-3)Gal(b1-4)GlcNAc(b1-3)Gal(b1-4)GlcNAc(b1-3)Gal(b1-4)GlcNAc(b1-2)[GlcNAc(b1-3)Gal(b1-4)GlcNAc(b1-3)Gal(b1-4)GlcNAc(b1-3)Gal(b1-4)GlcNAc(b1-3)Gal(b1-4)GlcNAc(b1-6)]Man(a1-6)[GlcNAc(b1-3)Gal(b1-4)GlcNAc(b1-3)Gal(b1-4)GlcNAc(b1-3)Gal(b1-4)GlcNAc(b1-3)Gal(b1-4)GlcNAc(b1-2)Man(a1-3)]Man(b1-4)GlcNAc(b1-4)[Fuc(a1-6)]GlcNAc
Procedure, shortened: as §1

[23] = target: GlcNAc(b1-3)Gal(b1-4)GlcNAc(b1-3)Gal(b1-4)GlcNAc(b1-3)GalNAc
Procedure, shortened: as §1

[24] = target: GlcNAc(b1-3)Gal(b1-4)GlcNAc(b1-6)[GlcNAc(b1-3)Gal(b1-3)]GalNAc
Procedure, shortened: as §1

[25] = target: GlcNAc(b1-4)GlcNAc(b1-4)GlcNAc(b1-4)GlcNAc(b1-4)GlcNAc
Procedure, shortened: as §1

B1: Pwp4 (Candida glabrata) (protein)
chain: MGSSHHHHHHSSGLVPRGSHMASVGNPITVSNVCSFPKNWHRTAGFRALTARLGIGIQSDSYKELLNYPGTFQLTTQQSSTTKPNFQISGLVGNIYGLTIVPSYLLVELTGYFVPPVSGEYTFSLEGSDDAAIIFIANPSTFKCGHVEDWPTAYDNDVTVTESIHATRTIYMIEGVAYPIRIAYYNGLSLGKLQASFTDPEGVKRVDWNGYIWRYDSCDTCSYV
glycan array binding signal (z-score) (Fuc(a1-2)Gal(b1-3)GlcNAc): -0.913
glycan array binding signal (z-score) [1]: 0.039
glycan array binding signal (z-score) [2]: -0.4
glycan array binding signal (z-score) [3]: 1.61
glycan array binding signal (z-score) [4]: -0.415
glycan array binding signal (z-score) [5]: -0.763
glycan array binding signal (z-score) [6]: -0.55
glycan array binding signal (z-score) [7]: 2.97
glycan array binding signal (z-score) [8]: -0.162
glycan array binding signal (z-score) [9]: 5.18
glycan array binding signal (z-score) [10]: 2.9
glycan array binding signal (z-score) [11]: -0.019
glycan array binding signal (z-score) [12]: 0.09
glycan array binding signal (z-score) [13]: 3.83
glycan array binding signal (z-score) [14]: 0.033
glycan array binding signal (z-score) (Gal3S(b1-4)Glc): -0.366
glycan array binding signal (z-score) (Gal6S(b1-4)GlcNAc): -0.68
glycan array binding signal (z-score) [15]: -0.392
glycan array binding signal (z-score) (GalNAc(b1-4)GlcNAc6S): -0.423
glycan array binding signal (z-score) (GalNAc(b1-6)GalNAc): -0.402
glycan array binding signal (z-score) [16]: -1
glycan array binding signal (z-score) [17]: 7.51
glycan array binding signal (z-score) [18]: 1.26
glycan array binding signal (z-score) [19]: 4.62
glycan array binding signal (z-score) [20]: 1.16
glycan array binding signal (z-score) [21]: 5.36
glycan array binding signal (z-score) [22]: 4.3
glycan array binding signal (z-score) [23]: -0.617
glycan array binding signal (z-score) [24]: -0.359
glycan array binding signal (z-score) [25]: -0.442
